# Reference: PubChem BioAssay (NCATS)
# Results filed as inconclusive are left out. Activity calls are given as the source filed them. Unless noted, the call rests on the fitted dose curve; in most records, active means well fitted curve in the direction sought with a large enough effect; inconclusive means small, poorly fitted or top-dose-only effect, or another doubt; inactive means no such curve, though single readings can be large; an effect the other way counts as inactive or inconclusive.
# What was measured:
# [1] = qHTS assay for small molecule agonists of retinoid X receptor alpha signaling (AID 588544; calls by dose curve;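 on activation: 0% = DMSO basal wells and 100% = reference agonist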); details: HEK293T RXRa-UAS-bla, beta-lactamase reporter, 18 h; 530 nm emission
# [2] = molecular target: Retinoic acid receptor RXR-alpha (Homo sapiens) (UniProt P19793); assay: as above; details: HEK293T RXRa-UAS-bla, beta-lactamase reporter, 18 h; series mostly up to 76.7 µM
# [3] = qHTS assay for small molecule antagonists of retinoid X receptor alpha signaling (AID 588546; active means well fitted inhibition curve with a large enough effect in the signal ratio, with a control signal flat, not every such curve was filed as active; the % refers to the signal ratio;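 further: cells stimulated with 9-cis-retinoic acid as agonist; on the % scale 0 is the no-effect control and ±100 the full control effect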); details: HEK293T RXRa-UAS-bla, beta-lactamase ratio, antagonist mode; measured here: W530 green channel, cytotoxicity proxy
# Procedure, shortened: (§1)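 Beta-lactamase reporter inhibition, read as CCF4 fluorescence ratio (ex 405, em 460/530 nm) after 2 h at RT. HEK293T UAS-bla cells, 2500/well, were stimulated with 9-cis-RA at 500 or 100 nM final alongside test compound for 18 h at 37 C.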
# [4] = molecular target: Retinoic acid receptor RXR-alpha (Homo sapiens) (UniProt P19793); assay: as above; details: HEK293T RXRa-UAS-bla, beta-lactamase ratio, antagonist mode
# Procedure, shortened: as §1
# [5] = molecular target: Thyroid hormone receptor beta (Homo sapiens) (UniProt P10828); assay: qHTS assay for small molecule antagonists of thyroid hormone receptor beta signaling (AID 588547; active means well fitted inhibition curve with a large enough effect in the signal ratio, with a control signal flat, not every such curve was filed as active; the % refers to the signal ratio;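 further: cells stimulated with 0.4 nM T3 agonist during compound exposure; on the % scale 0 is the no-effect control and ±100 the full control effect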); details: TR-UAS-bla HEK293, beta-lactamase ratio, antagonist mode, 18 h
# Procedure, shortened: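 TR-UAS-bla GripTite HEK293 cells in 2% charcoal/dextran FBS medium; compounds 0.59 nM to 92 uM with T3 at 0.4nM final, 18 h at 37 C. Beta-lactamase read by CCF4 fluorescence (460/530 nm); Hill fits gave IC50 and efficacy.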
# [6] = qHTS assay for small molecule agonists of the antioxidant response element (ARE) signaling pathway (AID 651741; active means well fitted activation curve with a large enough effect in the signal ratio; the % refers to the signal ratio; further: % of control where 0% means no effect); details: HepG2 ARE-bla reporter, beta-lactamase FRET ratio, 16 h; series mostly up to 96 µM
# Procedure, shortened: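 Stably integrated ARE-beta-lactamase reporter HepG2 cells; 16 h compound incubation, 37 C; LiveBLAzer FRET substrate 2 h at room temperature; fluorescence intensity.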
# [7] = qHTS assay for environmental chemicals that activate the Aryl hydrocarbon Receptor (AhR) signaling pathway (AID 651777); details: 1A2-DRE human hepatoma cells, luciferase, 24 h; stronger effect = higher value; further: % of control where 0% means no effect; nearly all actives have a fitted effect of over 15% in size
# Procedure, shortened: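 Concentration–response screening used 1,200 1A2-DRE cells per well, 24 hr compound exposure (37 C, 5% CO2), and One-Glo luminescence as the AhR-driven CYP1A2 reporter signal.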
# [8] = molecular target: Peroxisome proliferator-activated receptor alpha (Homo sapiens) (UniProt Q07869); assay: qHTS assay for small molecule agonists of the peroxisome proliferator-activated receptor alpha (PPARalpha) signaling pathway (AID 651778); details: PathHunter PPARalpha complementation, chemiluminescence, 6 h; stronger effect = higher value; further: % of control where 0% means no effect
# Procedure, shortened: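 Enzyme-fragment complementation assay in which ligand-bound PPARalpha translocates and forms an active enzyme that generates chemiluminescence. Cells were plated overnight, exposed to compound for 6 hr at 37 C, and then given detection reagent for 60 min at room temperature.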
# [9] = qHTS assay for small molecule agonists of the antioxidant response element (ARE) signaling pathway measured by Nrf2-dependant transcriptional activity (AID 720636; active means well fitted curve in the direction sought with a large enough effect in the repeat runs; an effect the other way counts as inactive or inconclusive;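 further: HepG2 cells with an ARE-driven luciferase reporter; % of control where 0% means no effect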); details: ARE-luc HepG2, Nrf2 luciferase reporter, 16 h; series mostly up to 92.4 µM
# Procedure, shortened: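 Attachment 6 hr at 37 C, then compound versus DMSO vehicle for 16 hr in ARE-luc HepG2 cells (1% dialyzed FBS); luminescence recorded 30 min after ONE-Glo addition at room temperature.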
# [10] = qHTS assay for small molecule agonists of the antioxidant response element (ARE) signaling pathway measured by Nrf2-dependant transcriptional activity - cell viability counter screen (AID 720653; active means well fitted curve in the direction sought with a large enough effect in the repeat runs; an effect the other way counts as inactive or inconclusive; further: on the % scale 0 is the no-effect control and ±100 the full control effect); details: ARE-bla HepG2 viability, CellTiter-Glo ATP luminescence, 16 h; stronger effect = lower value
# Procedure, shortened: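 ARE-bla HepG2 cells treated with compounds for 16 h at 37C; this counter screen measures viability as intracellular ATP by CellTiter-Glo luminescence after 30 min at room temperature.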
# [11] = qHTS assay for cell viability of HEK293 cells (AID 743288); details: ATP luminescence (CellTiter-Glo), 18 h, stronger effect = lower value; further: on the % scale 0 is the no-effect control and ±100 the full control effect; nearly all actives have a fitted effect of over 50% in size
# Procedure, shortened: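 Viable-cell counts were inferred from luciferase-based ATP content in HEK293 cells seeded at 2,000/well, pre-incubated ≥5 h, then dosed with DMSO-solubilised compounds for 18 h at 37 C.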
# [12] = qHTS assay for cell viability of the p53RE-bla HCT-116 cell line (AID 743292); details: p53RE-bla HCT-116 viability, ATP luminescence, 16 h; series mostly up to 95 µM; further: on the % scale 0 is the no-effect control and ±100 the full control effect; nearly all actives have a fitted effect of over 55% in size
# Procedure, shortened: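 Compound-exposed HCT-116 (p53RE-bla) cells, 4,000 per well, were kept 16 h at 37 C following a 5 h preincubation. Cell number was estimated from total ATP by CellTiter-Glo luminescence read after 30 min at room temperature.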
# Sequence of Retinoic acid receptor RXR-alpha (Homo sapiens) (P19793 whole entry, looked up): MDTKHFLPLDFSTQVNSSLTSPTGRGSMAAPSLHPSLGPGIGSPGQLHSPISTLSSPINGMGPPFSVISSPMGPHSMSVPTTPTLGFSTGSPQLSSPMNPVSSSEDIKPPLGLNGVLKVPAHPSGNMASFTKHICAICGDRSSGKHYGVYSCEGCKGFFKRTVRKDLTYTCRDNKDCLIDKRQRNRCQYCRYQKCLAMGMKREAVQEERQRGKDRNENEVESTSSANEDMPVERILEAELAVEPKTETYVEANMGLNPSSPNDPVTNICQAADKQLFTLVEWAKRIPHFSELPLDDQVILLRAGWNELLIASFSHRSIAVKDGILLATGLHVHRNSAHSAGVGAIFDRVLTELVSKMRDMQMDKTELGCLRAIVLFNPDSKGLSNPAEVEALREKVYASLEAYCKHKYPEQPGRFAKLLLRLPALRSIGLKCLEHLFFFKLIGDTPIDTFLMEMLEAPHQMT
# Sequence of Thyroid hormone receptor beta (Homo sapiens) (P10828 whole entry, looked up): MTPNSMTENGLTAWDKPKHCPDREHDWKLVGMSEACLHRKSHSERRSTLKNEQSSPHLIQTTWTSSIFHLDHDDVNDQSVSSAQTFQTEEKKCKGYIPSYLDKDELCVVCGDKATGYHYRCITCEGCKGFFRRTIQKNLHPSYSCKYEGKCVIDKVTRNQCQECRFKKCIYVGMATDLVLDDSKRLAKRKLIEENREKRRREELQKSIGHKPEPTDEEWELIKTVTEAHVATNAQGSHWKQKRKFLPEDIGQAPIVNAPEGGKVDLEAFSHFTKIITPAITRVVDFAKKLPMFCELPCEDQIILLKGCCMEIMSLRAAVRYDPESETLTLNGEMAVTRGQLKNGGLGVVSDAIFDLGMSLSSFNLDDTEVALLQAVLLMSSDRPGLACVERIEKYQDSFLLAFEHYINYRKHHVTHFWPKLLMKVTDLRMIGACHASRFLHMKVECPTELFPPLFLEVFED
# Sequence of Peroxisome proliferator-activated receptor alpha (Homo sapiens) (Q07869 whole entry, looked up, the tested form may be a part): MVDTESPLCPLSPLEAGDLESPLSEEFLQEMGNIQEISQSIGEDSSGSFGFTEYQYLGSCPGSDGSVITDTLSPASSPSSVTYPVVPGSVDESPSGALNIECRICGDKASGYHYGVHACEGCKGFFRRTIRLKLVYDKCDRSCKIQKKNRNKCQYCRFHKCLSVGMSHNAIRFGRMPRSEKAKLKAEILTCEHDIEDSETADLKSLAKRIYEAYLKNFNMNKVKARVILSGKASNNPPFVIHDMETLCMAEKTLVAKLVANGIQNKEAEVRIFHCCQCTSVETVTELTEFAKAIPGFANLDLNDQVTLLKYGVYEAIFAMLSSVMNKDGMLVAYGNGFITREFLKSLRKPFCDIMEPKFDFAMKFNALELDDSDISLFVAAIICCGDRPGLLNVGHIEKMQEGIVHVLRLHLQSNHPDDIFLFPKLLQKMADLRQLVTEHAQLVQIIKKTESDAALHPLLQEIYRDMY
smiles,measurement,setting,value
COc1c(Cl)ccc(Cl)c1C(=O)O,max response,[1],-9.41%
same,outcome,[2],inactive
same,max response,[3],-0.329%
same,max response,[4],3.8% (inactive)
same,activity change % (negative = inhibition),[5],5.53% (inactive)
same,Potency,[6],inactive
same,activation,[7],1.18% (inactive)
same,max response,[8],0.109% (inactive)
same,outcome,[9],inactive
same,max response,[10],-4.23% (inactive)
same,max response,[11],-3.63% (inactive)
same,outcome,[12],inactive
